According to PubChem BioAssay:
Activity calls are given as the source filed them.

Legend:
[1] = test system: PRMT1 (protein arginine N-methyltransferase 1); test: PRMT1 binders on small-molecule microarrays, primary screen, biochemical, small-molecule microarray, 635 nm fluorescence (AID 1088); conditions: small-molecule microarray binding, higher = more signal;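 also: binding of Prmt1 protein to compounds spotted on small-molecule microarray slides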
[2] = yeast growth modulation, basal conditions, primary screen, YJM789 clinical isolate, OD600, 24 h (AID 1089);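 also: growth of clinical yeast isolate S. cerevisiae YJM 789 seeded 1000 cells per well; test concentration not given here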; conditions: S. cerevisiae YJM789 growth, higher = more signal, called active from +8 up or from −8 down
[3] = fission yeast growth modulation, primary screen, strain 972, OD600, 24 h, no modulator (AID 1090);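 also: basal condition with compound alone and no growth modifier present; test concentration not given here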; conditions: S. pombe 972 growth, higher = more signal, called active from +8 up or from −8 down
[4] = S. cerevisiae growth modulation with rapamycin, primary screen, strain BY4716, OD600, 96 h (AID 1091); conditions: higher = more signal, called active from +8 up or from −8 down; also: test concentration not given here
[5] = target: Torsin-1A-interacting protein 2 (Homo sapiens) (UniProt Q8NFQ8); test: LULL1 binders on small-molecule microarray, primary screen, cell lysate, human LULL1 lysate, 635/667 nm fluorescence (AID 1092); conditions: hLULL1 lysate binding, 635 nm fluorescence, higher = more signal;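 also: probe is lysate of COS7 cells overexpressing human LULL1; score merges per-feature 667 nm fluorescence with signal-to-noise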
Sequence of Torsin-1A-interacting protein 2 (Homo sapiens) (Q8NFQ8 whole entry, looked up): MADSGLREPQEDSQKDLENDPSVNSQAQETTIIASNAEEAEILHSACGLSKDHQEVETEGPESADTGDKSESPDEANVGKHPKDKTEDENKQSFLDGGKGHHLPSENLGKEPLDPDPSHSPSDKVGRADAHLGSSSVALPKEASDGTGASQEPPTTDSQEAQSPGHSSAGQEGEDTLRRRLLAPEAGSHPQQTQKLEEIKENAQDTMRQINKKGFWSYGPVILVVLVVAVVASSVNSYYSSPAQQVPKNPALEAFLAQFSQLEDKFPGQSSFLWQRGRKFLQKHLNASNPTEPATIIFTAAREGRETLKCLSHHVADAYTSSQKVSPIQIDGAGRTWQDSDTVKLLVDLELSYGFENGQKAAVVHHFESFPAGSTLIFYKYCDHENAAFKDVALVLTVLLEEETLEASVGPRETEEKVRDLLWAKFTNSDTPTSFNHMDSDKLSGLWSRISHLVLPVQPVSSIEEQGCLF

[6] = E. coli growth modulation, two-sided OD650, primary screen, E. coli filamentation project, strain DRC41, 24 h (AID 1093); conditions: OD650, 24 h, higher = more signal, called active from +8 up or from −8 down;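 also: MC1000 strain lacking acrAB efflux and sulA so SOS filamentation is blocked; test concentration not given here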
[7] = small-molecule microarray binders of probe aLefty2, primary screen, biochemical, biotinylated probe, 635/667 nm fluorescence (AID 1094); conditions: higher = more signal;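 also: score merges spot fluorescence near 667 nm with spot signal-to-noise ratio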
[8] = test system: Noggin (protein binding on small-molecule microarray); test: Noggin binders on small-molecule microarray, primary screen, biochemical, 635/667 nm fluorescence (AID 1095); conditions: 635 nm fluorescence, higher = more signal;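 also: score merges 667 nm feature fluorescence with signal to noise over triplicate slides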
[9] = target: Neurogenic locus notch homolog protein 3 (Homo sapiens) (UniProt Q9UM47); test: NOTCH3 binders on small-molecule microarray, primary screen, biochemical, 635/667 nm fluorescence (AID 1096); conditions: NOTCH3 binding, 635 nm fluorescence, higher = more signal
Sequence of Neurogenic locus notch homolog protein 3 (Homo sapiens) (Q9UM47 whole entry, looked up): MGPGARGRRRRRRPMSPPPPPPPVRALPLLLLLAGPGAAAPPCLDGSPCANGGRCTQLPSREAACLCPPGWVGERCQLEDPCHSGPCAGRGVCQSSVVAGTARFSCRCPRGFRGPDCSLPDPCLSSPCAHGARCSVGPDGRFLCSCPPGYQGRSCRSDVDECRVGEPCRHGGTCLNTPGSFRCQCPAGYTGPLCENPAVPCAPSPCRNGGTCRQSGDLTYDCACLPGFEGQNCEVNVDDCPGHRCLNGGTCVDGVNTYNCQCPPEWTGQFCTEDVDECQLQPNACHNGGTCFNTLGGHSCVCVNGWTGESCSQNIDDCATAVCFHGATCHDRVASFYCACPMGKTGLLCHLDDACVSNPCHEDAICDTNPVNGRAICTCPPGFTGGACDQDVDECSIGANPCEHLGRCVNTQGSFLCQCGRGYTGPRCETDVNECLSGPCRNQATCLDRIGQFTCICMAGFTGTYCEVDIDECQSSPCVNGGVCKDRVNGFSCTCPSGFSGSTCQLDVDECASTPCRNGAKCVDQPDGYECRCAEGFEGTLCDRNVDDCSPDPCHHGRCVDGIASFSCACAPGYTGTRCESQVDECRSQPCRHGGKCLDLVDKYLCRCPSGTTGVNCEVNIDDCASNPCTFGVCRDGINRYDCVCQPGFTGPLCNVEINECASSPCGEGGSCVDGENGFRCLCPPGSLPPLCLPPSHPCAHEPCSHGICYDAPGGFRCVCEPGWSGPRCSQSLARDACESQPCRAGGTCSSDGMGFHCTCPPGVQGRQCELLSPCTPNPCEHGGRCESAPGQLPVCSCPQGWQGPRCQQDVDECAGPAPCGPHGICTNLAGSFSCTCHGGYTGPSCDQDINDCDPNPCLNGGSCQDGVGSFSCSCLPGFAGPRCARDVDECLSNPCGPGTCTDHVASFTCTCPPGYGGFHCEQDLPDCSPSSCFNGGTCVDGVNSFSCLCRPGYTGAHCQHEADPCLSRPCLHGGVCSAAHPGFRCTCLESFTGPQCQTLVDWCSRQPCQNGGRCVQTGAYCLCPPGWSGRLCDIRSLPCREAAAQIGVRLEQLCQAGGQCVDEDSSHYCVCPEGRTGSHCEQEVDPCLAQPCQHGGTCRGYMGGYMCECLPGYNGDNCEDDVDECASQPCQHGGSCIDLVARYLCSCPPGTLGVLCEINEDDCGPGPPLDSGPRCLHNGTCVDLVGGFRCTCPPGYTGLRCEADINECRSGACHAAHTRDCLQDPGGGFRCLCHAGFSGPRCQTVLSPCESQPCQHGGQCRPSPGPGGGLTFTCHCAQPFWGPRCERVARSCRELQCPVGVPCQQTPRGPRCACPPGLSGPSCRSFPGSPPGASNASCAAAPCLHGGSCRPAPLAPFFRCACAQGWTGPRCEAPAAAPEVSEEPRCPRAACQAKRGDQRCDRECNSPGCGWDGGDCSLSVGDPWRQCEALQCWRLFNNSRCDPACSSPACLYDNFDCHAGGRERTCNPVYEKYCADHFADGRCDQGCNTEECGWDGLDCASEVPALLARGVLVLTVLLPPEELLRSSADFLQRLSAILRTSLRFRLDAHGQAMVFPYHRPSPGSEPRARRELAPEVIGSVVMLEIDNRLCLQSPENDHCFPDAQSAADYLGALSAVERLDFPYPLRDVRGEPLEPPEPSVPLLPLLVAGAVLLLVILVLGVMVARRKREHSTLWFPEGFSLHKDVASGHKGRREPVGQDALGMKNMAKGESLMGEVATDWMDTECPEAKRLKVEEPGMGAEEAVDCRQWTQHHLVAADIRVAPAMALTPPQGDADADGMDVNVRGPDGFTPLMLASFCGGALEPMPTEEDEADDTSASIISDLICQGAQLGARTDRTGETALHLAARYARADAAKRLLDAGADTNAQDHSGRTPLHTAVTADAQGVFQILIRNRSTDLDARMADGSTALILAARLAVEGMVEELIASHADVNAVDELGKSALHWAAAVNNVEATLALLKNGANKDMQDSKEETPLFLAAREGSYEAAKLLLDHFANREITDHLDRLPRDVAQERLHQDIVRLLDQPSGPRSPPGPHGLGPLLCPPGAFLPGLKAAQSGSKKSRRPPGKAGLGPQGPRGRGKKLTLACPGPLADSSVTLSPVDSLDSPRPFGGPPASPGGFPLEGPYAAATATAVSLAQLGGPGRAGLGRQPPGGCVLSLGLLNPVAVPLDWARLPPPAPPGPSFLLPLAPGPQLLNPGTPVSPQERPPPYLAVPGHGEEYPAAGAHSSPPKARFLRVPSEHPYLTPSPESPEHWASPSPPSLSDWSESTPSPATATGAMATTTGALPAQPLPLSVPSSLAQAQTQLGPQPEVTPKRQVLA

[10] = small-molecule microarray binders of probe aEGFR, primary screen, biochemical, biotinylated probe, 635/667 nm fluorescence (AID 1097); conditions: higher = more signal;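 also: probe is a biotinylated anti-EGFR antibody binding compounds printed on slides; score combines fluorescence near 667 nm and signal to noise of each spot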
[11] = test system: Plasmodium falciparum Sir2 (PF13_0152, Sir2A); test: pfSir2 binders on small-molecule microarrays, primary screen, biochemical, small-molecule microarray, 635 nm fluorescence (AID 1098); conditions: small-molecule microarray binding, fluorescence 635 nm; higher = more signal;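 also: score merges spot fluorescence intensity with its signal-to-noise ratio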
[12] = small-molecule microarray binders of probe aDKK1, primary screen, biochemical, biotinylated probe, 635/667 nm fluorescence (AID 1099); conditions: higher = more signal;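 also: score merges 667nm spot fluorescence with signal to noise across triplicate slides; reference of the scale not given here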
[13] = small-molecule microarray binders of probe aCHRDL2, primary screen, biochemical, biotinylated probe, 635/667 nm fluorescence (AID 1100); conditions: higher = more signal
[14] = splicing luciferase reporter signal modulators, primary screen, spliceosome inhibition project, cell-based, HEK293, splice +/- reporter (AID 1101); conditions: luminescence, 24 h, higher = more signal, called active from +8 up or from −8 down;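 also: HEK293 cells carrying a splicing-competent luciferase reporter gene; test concentration not given here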
[15] = target: Fibroblast growth factor 10 (Homo sapiens) (UniProt O15520); test: FGF10 binders on small-molecule microarrays, primary screen, biochemical, small-molecule microarray, 635 nm fluorescence (AID 1102); conditions: FGF10 binding, fluorescence 635 nm, higher = more signal
Sequence of Fibroblast growth factor 10 (Homo sapiens) (O15520 whole entry, looked up): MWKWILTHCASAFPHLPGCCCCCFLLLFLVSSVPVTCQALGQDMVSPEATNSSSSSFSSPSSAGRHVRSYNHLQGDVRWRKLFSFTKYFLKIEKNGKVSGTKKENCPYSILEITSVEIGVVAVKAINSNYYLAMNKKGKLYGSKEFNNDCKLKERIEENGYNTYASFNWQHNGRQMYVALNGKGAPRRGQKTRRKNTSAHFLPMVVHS

[16] = test system: glycogen synthase kinase-3 (GSK3A per assay name; protocol says GSK3B); test: GSK3 binders on small-molecule microarrays, primary screen, biochemical, small-molecule microarray, 635 nm fluorescence, GSK3A (AID 1103); conditions: small-molecule microarray binding, fluorescence 635 nm; higher = more signal; also: the record names both GSK3A and GSK3B
[17] = target: Epidermal growth factor receptor (Homo sapiens) (UniProt P00533); test: EGFR binders on small-molecule microarrays, primary screen, biochemical, small-molecule microarray, 635 nm fluorescence (AID 1104); conditions: EGFR binding, higher = more signal;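 also: score merges 667 nm emission intensity with spot signal to noise over triplicate slides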
Sequence of Epidermal growth factor receptor (Homo sapiens) (P00533 whole entry, looked up): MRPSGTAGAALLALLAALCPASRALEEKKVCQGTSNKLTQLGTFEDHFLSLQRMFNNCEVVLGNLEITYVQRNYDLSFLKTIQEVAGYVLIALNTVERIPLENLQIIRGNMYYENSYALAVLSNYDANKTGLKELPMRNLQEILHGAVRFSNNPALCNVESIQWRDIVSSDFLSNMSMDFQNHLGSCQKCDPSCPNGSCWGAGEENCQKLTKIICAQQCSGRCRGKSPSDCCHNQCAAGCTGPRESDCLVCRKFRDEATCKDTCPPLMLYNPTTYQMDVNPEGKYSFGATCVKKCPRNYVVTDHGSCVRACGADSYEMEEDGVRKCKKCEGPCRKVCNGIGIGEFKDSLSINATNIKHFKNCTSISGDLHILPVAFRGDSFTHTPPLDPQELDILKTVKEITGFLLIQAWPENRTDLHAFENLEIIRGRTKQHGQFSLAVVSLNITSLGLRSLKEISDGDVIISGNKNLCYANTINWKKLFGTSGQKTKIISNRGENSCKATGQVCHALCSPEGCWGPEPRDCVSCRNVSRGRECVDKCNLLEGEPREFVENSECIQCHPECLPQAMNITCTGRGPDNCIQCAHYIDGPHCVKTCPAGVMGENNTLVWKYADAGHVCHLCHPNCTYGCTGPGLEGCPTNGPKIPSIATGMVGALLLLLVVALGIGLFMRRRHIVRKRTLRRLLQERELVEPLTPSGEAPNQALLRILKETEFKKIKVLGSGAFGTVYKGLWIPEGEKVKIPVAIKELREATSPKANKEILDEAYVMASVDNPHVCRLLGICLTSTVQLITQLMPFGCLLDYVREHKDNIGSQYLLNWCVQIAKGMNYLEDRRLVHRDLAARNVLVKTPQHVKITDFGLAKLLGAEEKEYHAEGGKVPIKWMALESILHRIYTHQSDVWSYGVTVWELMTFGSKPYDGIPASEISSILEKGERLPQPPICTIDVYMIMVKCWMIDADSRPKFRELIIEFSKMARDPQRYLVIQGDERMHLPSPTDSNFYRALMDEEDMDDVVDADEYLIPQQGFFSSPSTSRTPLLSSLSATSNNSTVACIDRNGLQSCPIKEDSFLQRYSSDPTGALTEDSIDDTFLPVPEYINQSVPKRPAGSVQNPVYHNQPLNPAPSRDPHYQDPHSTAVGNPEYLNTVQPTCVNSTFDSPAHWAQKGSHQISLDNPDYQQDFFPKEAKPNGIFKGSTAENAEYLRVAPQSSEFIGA

[18] = target: Follistatin-related protein 3 (Homo sapiens) (UniProt O95633); test: FSTL3 binders on small-molecule microarrays, primary screen, biochemical, small-molecule microarray, 635 nm fluorescence (AID 1105); conditions: FSTL3 binding, higher = more signal;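 also: score merges emission near 667 nm and signal to noise per printed spot across three slides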
Sequence of Follistatin-related protein 3 (Homo sapiens) (O95633 whole entry, looked up): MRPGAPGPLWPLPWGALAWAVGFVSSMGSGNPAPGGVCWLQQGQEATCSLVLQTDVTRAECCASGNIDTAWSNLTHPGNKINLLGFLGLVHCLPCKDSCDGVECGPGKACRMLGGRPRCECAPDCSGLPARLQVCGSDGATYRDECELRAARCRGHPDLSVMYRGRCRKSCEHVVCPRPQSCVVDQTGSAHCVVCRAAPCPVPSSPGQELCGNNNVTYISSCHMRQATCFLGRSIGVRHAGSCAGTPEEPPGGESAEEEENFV

[19] = target: Dickkopf-related protein 1 (Homo sapiens) (UniProt O94907); test: DKK1 binders on small-molecule microarrays, primary screen, biochemical, small-molecule microarray, 635 nm fluorescence scan (AID 1106); conditions: DKK1 binding, higher = more signal;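 also: score merges emission near 667 nm with signal to noise over three replicate slides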
Sequence of Dickkopf-related protein 1 (Homo sapiens) (O94907 whole entry, looked up): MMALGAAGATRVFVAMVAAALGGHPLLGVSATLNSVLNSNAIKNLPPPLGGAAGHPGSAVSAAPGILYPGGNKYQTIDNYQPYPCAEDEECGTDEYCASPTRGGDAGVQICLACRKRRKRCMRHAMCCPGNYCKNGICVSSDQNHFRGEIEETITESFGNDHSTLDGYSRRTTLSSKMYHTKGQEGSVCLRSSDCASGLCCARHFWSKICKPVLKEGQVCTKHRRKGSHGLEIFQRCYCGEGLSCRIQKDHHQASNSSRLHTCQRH

[20] = test system: Inhibin beta A chain (activin A); test: INHBA (activin A) binders on microarrays, primary screen, biochemical, small-molecule microarray, 635 nm fluorescence scan (AID 1107); conditions: small-molecule microarray binding, higher = more signal;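 also: mouse activin A protein probed at 4.33 µg/mL on printed slides; score merges bound-protein fluorescence near 667 nm with spot signal-to-noise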

For `CC(C)N1C(=O)c2ccccc2[C@](C)(C(=O)NC2CC2)[C@@H]1c1ccc(CO)cc1`, the composite z-score [1] was 1.49, the z-score [2] was -0.0975 (inactive) and the z-score [3] was 0.193 (inactive). The z-score [4] was -0.699 (inactive), the composite z-score [5] was 2.66 and the z-score [6] was 0.738 (inactive). For the same compound, the composite z-score [7] was -0.14, the composite z-score [8] was 0.614 and the composite z-score [9] was 0.764. It also gave a composite z-score [10] of -0.081, a composite z-score [11] of 0.173 and a composite z-score [12] of 0.0976. The composite z-score [13] was 0.151, the z-score [14] was -0.0713 (inactive) and the composite z-score [15] was 0.13. It also gave a composite z-score [16] of 0.821, a composite z-score [17] of -0.415 and a composite z-score [18] of 0.507. It also gave a composite z-score [19] of 0.33 and a composite z-score [20] of 0.926.
For `CCOC(=O)C1=C[C@@H](C(C)(C)C)N(S(=O)(=O)c2ccc(C)cc2)[C@H]1c1ccc(Cl)c(Cl)c1`, the composite z-score [1] was 1.46, the z-score [2] was 0.771 (inactive) and the z-score [3] was 1.71 (inactive). The z-score [4] was 2.44 (inactive), the composite z-score [5] was 2.68 and the z-score [6] was -0.875 (inactive). For the same compound, the composite z-score [7] was 0.201, the composite z-score [8] was 0.346 and the composite z-score [9] was 1.09. For the same compound, the composite z-score [10] was 0.239, the composite z-score [11] was 1.1 and the composite z-score [12] was 0.665. For the same compound, the composite z-score [13] was 0.827, the z-score [14] was 0.425 (inactive) and the composite z-score [15] was 0.733. For the same compound, the composite z-score [16] was 1.3, the composite z-score [17] was 0.481 and the composite z-score [18] was 0.924. The composite z-score [19] was 0.023 and the composite z-score [20] was 0.326.
With `C/C=C/[C@H](CCn1cc([C@H](O)c2ccccc2)nn1)[Si](C)(C)c1ccc(OC)cc1` the composite z-score [1] was -0.144, the z-score [2] was -0.298 (inactive) and the z-score [3] was -1.05 (inactive). The z-score [4] was -0.229 (inactive), the composite z-score [5] was 0.0061 and the z-score [6] was 0.0004 (inactive). The composite z-score [7] was -0.139, the composite z-score [8] was -0.953 and the composite z-score [9] was -0.999. The composite z-score [10] was -0.375, the composite z-score [11] was 0.0765 and the composite z-score [12] was -0.49. The composite z-score [13] was 0.503, the z-score [14] was 0.264 (inactive) and the composite z-score [15] was -0.607. For the same compound, the composite z-score [16] was -0.855, the composite z-score [17] was -1.52 and the composite z-score [18] was -1.72. It also gave a composite z-score [19] of -0.338 and a composite z-score [20] of -0.343.
In the case of `COCCn1c(C(=O)N2CCCC2)cc2c1C[C@H]1CN(C(=O)c3ccccc3)[C@@](Cc3ccc(OC)cc3)(C(=O)OC)[C@@H]21`, the composite z-score [1] is reported as 0.0027, the z-score [2] is reported as -2.08 (inactive) and the z-score [3] is reported as 0.422 (inactive). For the same compound, the z-score [4] was -0.651 (inactive), the composite z-score [5] was 1.72 and the z-score [6] was 0.0251 (inactive). For the same compound, the composite z-score [7] was 0.656, the composite z-score [8] was -0.843 and the composite z-score [9] was 1.1. For the same compound, the composite z-score [10] was 0.147, the composite z-score [11] was 0.994 and the composite z-score [12] was 1.41. The composite z-score [13] was 1.44, the z-score [14] was -1.82 (inactive) and the composite z-score [15] was 0.344. For the same compound, the composite z-score [16] was 0.194, the composite z-score [17] was -0.224 and the composite z-score [18] was 0.682. The composite z-score [19] was -0.223 and the composite z-score [20] was 1.06.
With `CO[C@H]1O[C@H](CO)[C@@H](OC(=O)Nc2cccc(F)c2)[C@H](OC(=O)Nc2ccccc2-c2ccccc2)[C@@H]1OC(=O)Nc1ccccc1-c1ccccc1` the composite z-score [1] was 1.55, the z-score [2] was 2.1 (inactive) and the z-score [3] was 1.88 (inactive). For the same compound, the z-score [4] was -1.23 (inactive), the composite z-score [5] was 3.34 and the z-score [6] was 0.675 (inactive). It also gave a composite z-score [7] of 0.134, a composite z-score [8] of 0.615 and a composite z-score [9] of 1.05. The composite z-score [10] was -0.013, the composite z-score [11] was 1.13 and the composite z-score [12] was 0.568. For the same compound, the composite z-score [13] was 0.74, the z-score [14] was 1.54 (inactive) and the composite z-score [15] was 1.17. It also gave a composite z-score [16] of 0.673, a composite z-score [17] of 0.407 and a composite z-score [18] of 1.11. The composite z-score [19] was 0.198 and the composite z-score [20] was 0.434.
